Reference: PubChem BioAssay (NCI)
This is part of a sample that, as a whole, favours compounds with a hit. Of some 79,000 tested, about 15% had one in any assay. A number with no mark means an inactive call. Active and inactive are the calls of the source. Cut-off read from the data, not from the text of the source: active = growth inhibition above about 70%; inactive = the rest.

Columns and labels:
[1] = NCI Yeast Anticancer Drug Screen. Data for the rad52 strain (AID 147);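 note: 0% = growth of vehicle-treated control cultures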; conditions: S. cerevisiae rad52 mutant growth inhibition, active compounds read high
How it was run: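 Here a repair-compromised yeast strain receives each compound; its growth is then quantified and normalised to vehicle-only controls.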

[2] = NCI Yeast Anticancer Drug Screen. Data for the wt1 strain (AID 149);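 note: 0% = growth of vehicle-treated wt1 cultures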; conditions: S. cerevisiae wt1 strain (SPY 50644) growth inhibition, active compounds read high
How it was run: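 Readout: yeast growth inhibition, normalised to vehicle controls, in the wt1 strain exposed to test compounds.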

[3] = NCI Yeast Anticancer Drug Screen. Data for the rad50EPP+ strain (AID 151);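 note: 0% = growth of vehicle-treated control cultures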; conditions: S. cerevisiae rad50 mutant strain, active compounds read high
How it was run: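 Read-out is yeast growth inhibition relative to vehicle; cells used were the rad50EPP+ strain.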

[4] = NCI Yeast Anticancer Drug Screen. Data for the mgt1 strain (AID 153); conditions: S. cerevisiae mgt1 mutant growth inhibition, active compounds read high
How it was run: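 Measured: inhibition of mgt1 yeast growth by compound, normalized to vehicle-treated cultures.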

[5] = NCI Yeast Anticancer Drug Screen. Data for the rad50 strain (AID 155);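 note: 0% = growth of vehicle-only cultures of the same strain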; conditions: S. cerevisiae rad50 strain growth inhibition, active compounds read high
How it was run: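 Compounds were tested on a yeast strain with an engineered DNA damage repair alteration; the reported value is growth inhibition normalised to vehicle treatment.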

[6] = NCI Yeast Anticancer Drug Screen. Data for the mec2-1 strain (AID 157); conditions: S. cerevisiae mec2-1 strain, active compounds read high
How it was run: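 Using mec2-1 yeast: add compound, measure growth, express inhibition versus vehicle-treated cultures.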

[7] = NCI Yeast Anticancer Drug Screen. Data for the rad14 strain (AID 159);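 note: 0% = growth of vehicle-treated control cultures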; conditions: S. cerevisiae rad14 strain growth inhibition, active compounds read high
How it was run: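 Compound-treated yeast with a defined DNA-repair lesion; growth inhibition normalised to vehicle-treated cultures.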

[8] = NCI Yeast Anticancer Drug Screen. Data for the sgs1 mgt1 strain (AID 161);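 note: 0% = growth of cultures given vehicle only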; conditions: S. cerevisiae sgs1 mgt1 strain, active compounds read high
How it was run: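 Yeast cells carrying a defined DNA-repair defect were exposed to test compounds. Growth inhibition was measured relative to vehicle-treated controls.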

[9] = NCI Yeast Anticancer Drug Screen. Data for the CLN2oe strain (AID 163);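 note: 0% = growth of vehicle-only control cultures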; conditions: S. cerevisiae CLN2oe strain, active compounds read high
How it was run: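 Whole-cell yeast growth assay. A strain engineered for altered cell-cycle control received compound, and inhibition relative to vehicle-treated cultures was recorded.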

[10] = NCI Yeast Anticancer Drug Screen. Data for the cln2 rad14 strain (AID 165);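 note: 0% = growth equal to vehicle treated cultures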; conditions: S. cerevisiae cln2 rad14 strain, active compounds read high
How it was run: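 Yeast strain cln2 rad14, bearing defects in cell cycle control and DNA repair, serves as the test system; values reflect growth inhibition compared with vehicle.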

[11] = NCI Yeast Anticancer Drug Screen. Data for the bub3 strain (AID 167); conditions: S. cerevisiae bub3 mutant strain, active compounds read high
How it was run: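 Growth of a checkpoint-deficient yeast mutant is measured after compound exposure. Values represent inhibition relative to vehicle.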

[12] = NCI Yeast Anticancer Drug Screen. Data for the wt2 strain (AID 169);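 note: 0% = growth of vehicle-treated yeast cultures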; conditions: S. cerevisiae wt2 strain growth inhibition, active compounds read high
How it was run: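 Treated yeast vs. vehicle-treated yeast: growth inhibition determined.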

[13] = NCI Yeast Anticancer Drug Screen. Data for the mlh1 strain (AID 171);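 note: 0% = growth of vehicle-treated control cultures of the same strain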; conditions: S. cerevisiae mlh1 strain growth inhibition, active compounds read high
How it was run: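 A yeast strain with a defined genetic lesion serves as the test organism. Cultures receive compound or vehicle, and growth is measured.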

[14] = NCI Yeast Anticancer Drug Screen. Data for the sgs1 strain (AID 173);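 note: 0% = growth of vehicle-only control cultures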; conditions: S. cerevisiae sgs1 mutant, active compounds read high
How it was run: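 A genetically defined yeast mutant is incubated with the test compound, and its growth is compared to that of the same strain given vehicle.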

[15] = NCI Yeast Anticancer Drug Screen. Data for the mlh1 rad18 strain (AID 175); conditions: S. cerevisiae mlh1 rad18 strain growth inhibition, active compounds read high
How it was run: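 Steps: expose repair-defective yeast to compound; measure growth; express inhibition against vehicle-treated controls.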

[16] = NCI Yeast Anticancer Drug Screen. Data for the rad18 strain (AID 177); conditions: S. cerevisiae rad18 mutant growth inhibition, active compounds read high
How it was run: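 Measured value is growth inhibition of a yeast strain bearing a DNA repair alteration, referenced to vehicle-treated cells.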

[17] = at 5.0 µM (retest, dose inferred, filed as 0.5)
[18] = at 50.0 µM (retest, dose inferred, filed as 5.0)

COC(=O)CC1(O)C(/C=C/c2ccccc2)C(C(=O)OC)C(=O)C(C(=O)OC)C1C(=O)OC (stereo unspecified)
growth inhibition ([1]; at 1.2 µM): 0%
growth inhibition ([1]; at 3.7 µM): 0%
growth inhibition ([1]; at 11.0 µM): 1%
growth inhibition ([1]; at 33.0 µM): 2%
growth inhibition ([1]; at 100.0 µM): 13%
growth inhibition ([2]; at 1.2 µM): 1%
growth inhibition ([2]; at 3.7 µM): 1%
growth inhibition ([2]; at 11.0 µM): 1%
growth inhibition ([2]; at 33.0 µM): -1%
growth inhibition ([2]; at 100.0 µM): -1%
growth inhibition ([3]; at 1.2 µM): -7%
growth inhibition ([3]; at 3.7 µM): -6%
growth inhibition ([3]; at 11.0 µM): -7%
growth inhibition ([3]; at 33.0 µM): -6%
growth inhibition ([3]; at 100.0 µM): -16%
growth inhibition ([4]; at 1.2 µM): -2%
growth inhibition ([4]; at 3.7 µM): -3%
growth inhibition ([4]; at 11.0 µM): -3%
growth inhibition ([4]; at 33.0 µM): 13%
growth inhibition ([4]; at 100.0 µM): 43%
growth inhibition ([5]; at 1.2 µM): -1%
growth inhibition ([5]; at 3.7 µM): -1%
growth inhibition [5, 17]: -3%
growth inhibition ([5]; at 11.0 µM): 2%
growth inhibition ([5]; at 33.0 µM): 1%
growth inhibition [5, 18]: 6%
growth inhibition ([5]; at 50.0 µM): 38.9%
growth inhibition ([5]; at 100.0 µM): 4%
growth inhibition ([6]; at 1.2 µM): -3%
growth inhibition ([6]; at 3.7 µM): -1%
growth inhibition [6, 17]: 1%
growth inhibition ([6]; at 11.0 µM): -4%
growth inhibition ([6]; at 33.0 µM): -2%
growth inhibition [6, 18]: 20%
growth inhibition ([6]; at 50.0 µM): 50%
growth inhibition ([6]; at 100.0 µM): 12%
growth inhibition ([7]; at 1.2 µM): -4%
growth inhibition ([7]; at 3.7 µM): -1%
growth inhibition ([7]; at 11.0 µM): 0%
growth inhibition ([7]; at 33.0 µM): 0%
growth inhibition ([7]; at 100.0 µM): 2%
growth inhibition [8, 17]: -1%
growth inhibition [8, 18]: 23%
growth inhibition ([8]; at 50.0 µM): 48%
growth inhibition ([9]; at 1.2 µM): -2%
growth inhibition ([9]; at 3.7 µM): 1%
growth inhibition ([9]; at 11.0 µM): -2%
growth inhibition ([9]; at 33.0 µM): -7%
growth inhibition ([9]; at 100.0 µM): 39%
growth inhibition [10, 17]: -18%
growth inhibition [10, 18]: 44%
growth inhibition ([10]; at 50.0 µM): -0.7%
growth inhibition ([11]; at 1.2 µM): -4%
growth inhibition ([11]; at 3.7 µM): -5%
growth inhibition [11, 17]: -2%
growth inhibition ([11]; at 11.0 µM): -2%
growth inhibition ([11]; at 33.0 µM): -4%
growth inhibition [11, 18]: 6%
growth inhibition ([11]; at 50.0 µM): 74.2% (active)
growth inhibition ([11]; at 100.0 µM): -5%
growth inhibition ([12]; at 1.2 µM): -2%
growth inhibition ([12]; at 3.7 µM): -2%
growth inhibition ([12]; at 11.0 µM): 0%
growth inhibition ([12]; at 33.0 µM): -1%
growth inhibition ([12]; at 100.0 µM): 7%
growth inhibition ([13]; at 1.2 µM): 1%
growth inhibition ([13]; at 3.7 µM): -1%
growth inhibition ([13]; at 11.0 µM): 0%
growth inhibition ([13]; at 33.0 µM): 1%
growth inhibition ([13]; at 100.0 µM): 5%
growth inhibition ([14]; at 1.2 µM): -1%
growth inhibition ([14]; at 3.7 µM): 1%
growth inhibition ([14]; at 11.0 µM): 1%
growth inhibition ([14]; at 33.0 µM): 4%
growth inhibition ([14]; at 100.0 µM): 43%
growth inhibition [15, 17]: 6%
growth inhibition [15, 18]: 30%
growth inhibition ([15]; at 50.0 µM): 85.3% (active)
growth inhibition ([16]; at 1.2 µM): 0%
growth inhibition ([16]; at 3.7 µM): -2%
growth inhibition ([16]; at 11.0 µM): -4%
growth inhibition ([16]; at 33.0 µM): 3%
growth inhibition ([16]; at 100.0 µM): 4%

CC12C(=O)OC(=O)C(c3ccccc31)c1ccccc12
growth inhibition ([1]; at 1.2 µM): -8%
growth inhibition ([1]; at 3.7 µM): -2%
growth inhibition ([1]; at 11.0 µM): -12%
growth inhibition ([1]; at 33.0 µM): -4%
growth inhibition ([1]; at 100.0 µM): 3%
growth inhibition ([2]; at 1.2 µM): 2%
growth inhibition ([2]; at 3.7 µM): -2%
growth inhibition ([2]; at 11.0 µM): 4%
growth inhibition ([2]; at 33.0 µM): 2%
growth inhibition ([2]; at 100.0 µM): 9%
growth inhibition ([3]; at 1.2 µM): -11%
growth inhibition ([3]; at 3.7 µM): -25%
growth inhibition ([3]; at 11.0 µM): -30%
growth inhibition ([3]; at 33.0 µM): 19%
growth inhibition ([3]; at 100.0 µM): 9%
growth inhibition ([4]; at 1.2 µM): -7%
growth inhibition ([4]; at 3.7 µM): -9%
growth inhibition ([4]; at 11.0 µM): -5%
growth inhibition ([4]; at 33.0 µM): -4%
growth inhibition ([4]; at 100.0 µM): -6%
growth inhibition ([5]; at 1.2 µM): -18%
growth inhibition ([5]; at 3.7 µM): -17%
growth inhibition [5, 17]: 43%
growth inhibition ([5]; at 11.0 µM): -16%
growth inhibition ([5]; at 33.0 µM): -16%
growth inhibition [5, 18]: 21%
growth inhibition ([5]; at 50.0 µM): 98.3% (active)
growth inhibition ([5]; at 100.0 µM): 20%
growth inhibition ([6]; at 1.2 µM): -5%
growth inhibition ([6]; at 3.7 µM): -6%
growth inhibition [6, 17]: 47%
growth inhibition ([6]; at 11.0 µM): -5%
growth inhibition ([6]; at 33.0 µM): -5%
growth inhibition [6, 18]: 28%
growth inhibition ([6]; at 50.0 µM): 91% (active)
growth inhibition ([6]; at 100.0 µM): -2%
growth inhibition ([7]; at 1.2 µM): -4%
growth inhibition ([7]; at 3.7 µM): -9%
growth inhibition ([7]; at 11.0 µM): 0%
growth inhibition ([7]; at 33.0 µM): 2%
growth inhibition ([7]; at 100.0 µM): 8%
growth inhibition [8, 17]: 33%
growth inhibition [8, 18]: 21%
growth inhibition ([8]; at 50.0 µM): 97.2% (active)
growth inhibition ([9]; at 1.2 µM): -9%
growth inhibition ([9]; at 3.7 µM): -8%
growth inhibition ([9]; at 11.0 µM): -10%
growth inhibition ([9]; at 33.0 µM): -11%
growth inhibition ([9]; at 100.0 µM): -10%
growth inhibition [10, 17]: 9%
growth inhibition [10, 18]: 5%
growth inhibition ([10]; at 50.0 µM): 76.2% (active)
growth inhibition ([11]; at 1.2 µM): -7%
growth inhibition ([11]; at 3.7 µM): -5%
growth inhibition [11, 17]: 28%
growth inhibition ([11]; at 11.0 µM): -8%
growth inhibition ([11]; at 33.0 µM): -5%
growth inhibition [11, 18]: 49%
growth inhibition ([11]; at 50.0 µM): 68.1%
growth inhibition ([11]; at 100.0 µM): 2%
growth inhibition ([12]; at 1.2 µM): -7%
growth inhibition ([12]; at 3.7 µM): -5%
growth inhibition ([12]; at 11.0 µM): 11%
growth inhibition ([12]; at 33.0 µM): 9%
growth inhibition ([12]; at 100.0 µM): 7%
growth inhibition ([13]; at 1.2 µM): -11%
growth inhibition ([13]; at 3.7 µM): -9%
growth inhibition ([13]; at 11.0 µM): -7%
growth inhibition ([13]; at 33.0 µM): -6%
growth inhibition ([13]; at 100.0 µM): -6%
growth inhibition ([14]; at 1.2 µM): -12%
growth inhibition ([14]; at 3.7 µM): -8%
growth inhibition ([14]; at 11.0 µM): -1%
growth inhibition ([14]; at 33.0 µM): 2%
growth inhibition ([14]; at 100.0 µM): 11%
growth inhibition [15, 17]: 58%
growth inhibition [15, 18]: 54%
growth inhibition ([15]; at 50.0 µM): 93.6% (active)
growth inhibition ([16]; at 1.2 µM): -8%
growth inhibition ([16]; at 3.7 µM): -10%
growth inhibition ([16]; at 11.0 µM): -5%
growth inhibition ([16]; at 33.0 µM): 0%
growth inhibition ([16]; at 100.0 µM): -7%
